High-throughput results from PubChem.
Shiga toxin inh: Shiga toxin inhibition | Vero cells, Shiga toxin protein synthesis inhibition reporter | inhibition, % at 38.7 µM | actives 9.2% (n = 290,000) | AID 2315; in the data active = inhibition mostly above about 28%, no sharp cut-off; inactive = mostly below about 43%; note: 0% is about no effect
LASV entry inh: Lassa virus entry inhibition. Lassa virus pseudotype entry inhibition, cell reporter. Potency, µM (doses to about 37.9 µM), inactives show at the top dose activity change, negative = inhibition, usual class: inhibitors. actives 1.2% (n = 300,000); calls by dose curve; tested in HEK293 cells; note: potency is the fitted concentration of half-maximal effect; % is set by controls: 0 for no effect and ±100 for the full control effect; nearly all actives have a fitted effect of over 50% in size
Pf growth 96h: inhibits malaria parasite growth, 96 h. P. falciparum luciferase reporter growth, 96 h. AID 504834. Potency, µM (highest dose often 28.7 µM), for inactives: at the highest dose activity change, negative = inhibition, usual class: inhibitors. actives 6.9% (n = 320,000); note: potency is the fitted concentration of half-maximal effect; % is set by controls: 0 for no effect and ±100 for the full control effect
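P. falciparum expressing integrated firefly luciferase, in erythrocytes at 2% hematocrit, 0.05% parasitemia, incubated with compounds 96 h at 37 C, 5% CO2. Growth inhibition read as loss of luminescence; two-generation exposure targets delayed-death apicoplast inhibitors.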
Marburg entry inh: blocks Marburg virus binding to or entry into cells; Marburg virus pseudotyped entry inhibition, cell reporter; Potency, µM (top dose mostly 37.8 µM), for the others: top-dose activity change, negative = inhibition, hits mostly inhibitors; actives 1.8% (n = 300,000); AID 540276; calls by dose curve; tested in HEK293 cells; note: potency is the fitted concentration of half-maximal effect; % is set by controls: 0 for no effect and ±100 for the full control effect
Cycloheximide cs: counter-screen hit for Shiga toxin inhibitors, cycloheximide. AID 2314. max response, %. actives 12% (n = 300,000). cell reporter, cycloheximide protein synthesis inhibition counterscreen; in the data active = max response mostly above about 13%, no sharp cut-off; inactive = mostly below about 14%; note: read at 38.3 µM for the half of the compounds with a filed dose; 0% is about no effect
Pf growth 48h: inhibits P. falciparum growth in the first generation, 48 h | P. falciparum luciferase growth in erythrocytes, 48 h | Potency, µM (doses to about 28.7 µM), for inactives: at the highest dose activity change, negative = inhibition, usual class: inhibitors | actives 5.9% (n = 310,000) | AID 504832; note: potency is the fitted concentration of half-maximal effect; % is set by controls: 0 for no effect and ±100 for the full control effect
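Parasite viability was followed by luminescence of a genomically integrated firefly luciferase. Cultures held 0.1% parasitemia at 2% hematocrit (final), incubated under 5% CO2 at 37 C.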
* hit, by the source's call; i = inactive; ? = inconclusive; nt = no result shown; [ ] = remark or other dose. Compounds with a hit are over-represented: about 19% of the library has one in this group of screens. Unless noted, calls come from the whole dose curve; as a rule, active = well fitted inhibition curve with a large enough effect; inconclusive = small, poorly fitted or top-dose-only effect, or another doubt; inactive = no such curve, though single readings can be large or run the other way.

SMILES | Shiga toxin inh | LASV entry inh | Pf growth 96h | Marburg entry inh | Cycloheximide cs | Pf growth 48h
O=C(Nc1nnc(COc2ccccc2)s1)c1ccco1 | -6 | 30% | nt | -8%[46.1 µM] | 1 | 46%
COc1ccc(NS(=O)(=O)c2cc(NC(=O)CC(C)(C)C)ccc2N2CCCC2)cc1 | nt | nt | 13µM* | nt | nt | 10µM*
CCc1nnc(SCCSc2nnc(CC)n2N)n1N | -13 | 4% | 141% | 12%[46.1 µM] | 2 | 28%
COc1cccc(NC(=O)CN(C)S(=O)(=O)c2ccc3c(c2)CCC(=O)N3)c1 | 1 | nt | 7.4µM* | nt | -2 | 17%
CCn1c(O)c(N=Nc2ccc3ccccc3n2)c2ccccc21 | 81* | nt | 97% | nt | 39* | 63%
NC12CC3CC(CC(C3)C1)C2 | -8 | 18% | ? | ? | -2 | -13%
Cc1nnc(SCC(=O)Nc2cc(-c3cc(C)c(C)cc3C)nn2-c2ccccc2)s1 | 10 | ? | ? | ? | -2 | ?
COc1ccc(OCC(=O)N2N=C(C(F)F)CC2(O)C(F)F)cc1 (stereo unspecified) | -5 | 13% | -6% | ? | -6 | 14%
O=C(N/N=C\c1cn(-c2ccccc2)nc1-c1ccccc1)c1ccc(Br)o1 | 80* | ? | 4.1µM* | ? | 14* | 9.3µM*
S=C(NCCCN1CCOCC1)NCCCN1CCOCC1 | -8 | -14% | -13% | -15% | -3 | 3%
CC(=O)Nn1c(COc2ccccc2C)nc2ccccc2c1=O | -8 | -4% | 18% | ? | -4 | 20%
Cc1ccc(C)c(OCc2cc(C(=O)N3CCN(c4ccccc4)CC3)no2)c1 | 98* | nt | -8% | nt | 93* | 4%
CN(CC/C=C1/c2ccccc2CSc2ccccc21)CCCO | -4 | ? | 13µM* | ? | -7 | 12µM*
CCOC(=O)N1CCN(CC(=O)NC(=O)Nc2ccc3c(c2)OCCO3)CC1 | nt | 11% | 55% | 8% | nt | -2%
COc1ccc(C(C)=O)cc1CSc1nnc(Nc2ccc(C)cc2)s1 | -2 | ? | ? | ? | 7 | ?
CCN(c1cccc(C)c1)S(=O)(=O)c1cc(CN2C(=O)c3cccnc3C2=O)ccc1OC | 92* | nt | -7% | nt | 19* | -10%
COc1cc(Cl)ccc1OCc1cc(C(=O)N2CCCC(OC)C2)no1 (stereo unspecified) | 80* | ? | 18% | ? | 54* | 29%
O=C(CC(C(=O)N1CCc2ccccc21)n1ccnc1)NCc1ccccc1 (stereo unspecified) | -3 | -17% | -13% | -4% | -3 | nt
Cc1cccc(-c2nc(CCNC(=O)c3ccc(Br)o3)cs2)c1 | nt | 22%[46.1 µM] | nt | nt | nt | nt
CCOc1ccc(S(=O)(=O)N2CCC(C(=O)N3CCOCC3)CC2)cc1C | -2 | -5%[46.1 µM] | -1% | -2%[46.1 µM] | -2 | 9%
COc1ccccc1C(=O)NNC(=O)c1cccc(O)c1 | 21 | nt | 6.6µM* | nt | 23* | 163%
N/C(=N\OC(=O)c1cccc([N+](=O)[O-])c1)c1cccnc1 | 23 | ? | 87% | ? | 26* | 84%
N#Cc1ccccc1COC(=O)c1cccnc1N | 39 | -9% | ? | -2% | 9 | 13%
COc1ccccc1Oc1cc(C#N)c(C#N)cc1-n1nnc2ccccc21 | -23 | ? | 2.3µM* | ? | -3 | 9.3µM*
CCn1c(=O)cc(SCC(=O)Nc2ccc(C)c(F)c2)c2ccccc21 | nt | 3%[46.1 µM] | nt | ? | nt | nt
SMILES | Shiga toxin inh | LASV entry inh | Pf growth 96h | Marburg entry inh | Cycloheximide cs | Pf growth 48h
CCCC1(C(=O)OCC)NC(c2cc(OC)c(OC)c(OC)c2)C2C(=O)N(CC)C(=O)C21 (stereo unspecified) | -11 | -21% | -27% | 10% | -4 | nt
Cc1cc(C)cc(NC(=O)Cc2ccc(S(=O)(=O)N3CCCC3)s2)c1 | nt | -8% | ? | ? | nt | ?
CCOC(=O)Nc1ccc(C(=O)Oc2ccccc2)c(O)c1 | 104* | -20% | 109% | 22% | 37* | 45%
Cc1cccc(Oc2ccccc2NC(=O)c2cnccn2)c1 | 9 | -30% | ? | 9% | 0 | nt
CCCC(=O)N1CCN(c2ccc(NC(=O)c3cc4ccccc4o3)cc2)CC1 | 3 | -18% | 11% | ? | -3 | ?
CCOc1ccc(-c2cn[nH]c2N)cc1 | -2 | 1% | 42% | -5% | 3 | nt
Clc1cncc(Cl)c1N/N=C/c1ccncc1 | -10 | -5% | 1.2µM* | ? | -4 | ?
Cc1ccc(NS(=O)(=O)c2ccc(C(=O)N3CC(C)OC(C)C3)cc2)cc1 (stereo unspecified) | -24 | -8%[46.1 µM] | 13µM* | 1%[46.1 µM] | -1 | ?
CN(C)CCN(C(=O)CCS(=O)(=O)c1ccccc1)c1nc2c(F)cccc2s1 | 3 | nt | 2.6µM* | nt | -2 | 25%
COc1cc(/C=C(/NC(=O)c2ccccc2)C(=O)Nc2ccc(O)cc2)c([N+](=O)[O-])cc1OC | -4 | ? | 10µM* | -14% | 0 | 1%
Oc1ccc2ccccc2c1N=Nc1ccc(F)cc1 | -4 | -22% | ? | -2% | -1 | -3%
Cc1nnc(NC(=O)C(C)Sc2nnc(CNC(=O)c3ccccc3F)n2C)s1 (stereo unspecified) | nt | 24% | ? | ? | nt | -8%
COc1cc(/C=C2/NC(=O)N(Cc3ccccc3F)C2=O)cc(OC)c1OC | -4 | ? | -11% | ? | -3 | -14%
O=C(Nc1ccccc1)Nc1cccc2ccccc12 | 27 | 10% | 0% | -16% | 19* | 38%
CCN(CC)C(=O)c1ccccc1NC(=O)CN1C(=O)c2ccccc2S1(=O)=O | 2 | -1% | ? | 13%[46.1 µM] | -2 | 24%
COc1cc(C(=O)Oc2cc(N)n(S(=O)(=O)c3ccc(F)cc3)n2)cc(OC)c1OC | -3 | ? | 4.7µM* | 7%[46.1 µM] | -4 | 2%
COc1ccc(CNS(=O)(=O)c2cc(CN3C(=O)c4cccnc4C3=O)ccc2OC)cc1 | -5 | nt | 15µM* | nt | -2 | 9%
COc1ccc(S(=O)(=O)N2CCCCC2)cc1NS(=O)(=O)c1ccccc1 | nt | -20% | nt | -7% | nt | nt
CN(C)CC[C@@](O)(c1ccccc1)c1ccccc1Cl | nt | nt | 11µM* | nt | nt | ?
COc1ccc(C(=O)Nc2ccc(NC(=O)Cc3ccccc3)cn2)cc1 | 31 | -9% | ? | -2%[46.1 µM] | 20* | -3%
Cn1c(=O)c2c(ncn2CC(=O)OCC(=O)Nc2cccc(Cl)c2)n(C)c1=O | -5 | 6% | 0% | -6%[14.2 µM] | -2 | 13%
O=C1c2cccc3cccc(c23)C(=O)N1CCN1CCN(C(=S)Nc2ccc(Cl)cc2)CC1 | -6 | 1% | 238% | 9% | -1 | 28%
CCOc1cc(CN2CCN(c3cccc(C(F)(F)F)c3)CC2)ccc1O | -12 | -5% | 54% | 16µM* | -5 | ?
CCC(=O)N1CCN(c2ccc(NC(=O)COc3ccccc3[N+](=O)[O-])cc2)CC1 | -6 | nt | 26% | nt | 1 | ?
CC(=O)Nc1cccc(NC(=O)c2cc([N+](=O)[O-])ccc2N2CCCCC2)c1 | nt | nt | -86% | nt | nt | ?
Cc1ccc(C(=O)O)cc1NC(=O)Nc1cccc2ccccc12 | -8 | nt | 2.6µM* | nt | -3 | 33%
O=C(CCc1nnc2n(Cc3ccc(F)cc3)c(=O)c3ccccc3n12)NCCCN1CCOCC1 | 12 | nt | ? | nt | -10 | 0%
